From PubChem
PLK1 PBD inh = Plk1 (human) PBD binding inhibition. P53350. inhibition, %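 (tested at about 20 µM)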. hit rate 0.13% among 97,000. AID 693. Plk1 PBD phosphopeptide binding, fluorescence polarization; in the data active = inhibition above about 34%, passing the limit was not always enough
CYP2C9 activ = activators of human CYP2C9; P11712; recombinant CYP2C9, luciferin-H conversion, luminescence; hits give high values; factor 1 = untreated enzyme, 0 = blocked; activation factor at 5 µM; hit rate 1.4% among 96,000; AID 1024;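 active = activation factor of 2 or more for CYP2C9 at a 5 µM dose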
Target sequence (P11712 whole entry, looked up): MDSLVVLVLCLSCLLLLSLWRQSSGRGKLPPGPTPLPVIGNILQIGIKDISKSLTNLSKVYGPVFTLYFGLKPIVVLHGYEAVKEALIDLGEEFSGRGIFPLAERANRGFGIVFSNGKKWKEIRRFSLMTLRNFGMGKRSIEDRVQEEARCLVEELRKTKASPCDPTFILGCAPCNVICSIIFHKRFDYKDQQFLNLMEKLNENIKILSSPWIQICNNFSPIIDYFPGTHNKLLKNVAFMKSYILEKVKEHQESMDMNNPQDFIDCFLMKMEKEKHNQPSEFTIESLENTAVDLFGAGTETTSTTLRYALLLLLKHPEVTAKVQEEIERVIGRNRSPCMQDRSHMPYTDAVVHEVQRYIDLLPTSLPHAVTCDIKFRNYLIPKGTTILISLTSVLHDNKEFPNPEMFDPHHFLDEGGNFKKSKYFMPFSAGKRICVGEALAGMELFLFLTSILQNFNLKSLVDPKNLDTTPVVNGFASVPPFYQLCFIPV
CYP2C9 inh = human CYP2C9 inhibition. P11712. CYP2C9 Supersomes, luciferin-H conversion, luminescence. inhibition, % at 5 µM. hit rate 20% among 96,000. AID 777;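 active = blocking of liver enzyme CYP2C9 beyond about 50% at 5 µM, limit read from the data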
PLK1 kinase inh = PLK1 (human) kinase inhibition; hit rate 0.53% among 97,000; inhibition, % at 10 µM; P53350; recombinant PLK1 kinase, TR-FRET peptide phosphorylation; AID 619;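 active = inhibition of 50% or more in the single-concentration screen; inactive = inhibition below 50%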
CYP2C19 activ = cytochrome P450 2C19 (human) activation; AID 1025; activation factor at 5 µM; 96,000 tested, under 10 active; P33261; recombinant CYP2C19, luciferin-H EGE luminescence; hits give high values; 0 = fully inhibited enzyme, 1 = untreated enzyme;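 active = activation factor of at least 2 at 5 µM in the primary screen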
CYP2C19 inh = human CYP2C19 inhibition. P33261. CYP2C19 Supersomes, luciferin-H EGE luminescence, 30 min. inhibition, % at 5 µM. hit rate 21% among 96,000. AID 778;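 active = CYP2C19 inhibition above a set limit at 5 µM in the primary screen, cut at about 50% in these data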
Large screens that a line does not name were inactive. Sampled rows, rich in hits. Any-hit rate of the full collection: about 28%.

CCCc1cc(=O)[nH]c(SCC(=O)N2CCN(S(=O)(=O)c3ccc(C)cc3)C2)n1	none
Cc1cc(NC(=O)CSc2cn(CCNC(=O)c3ccc(Cl)cc3)c3ccccc23)no1	none (no result: PLK1 PBD inh, PLK1 kinase inh)
CCN(CC)S(=O)(=O)c1cccc(NC(=O)COC(=O)c2ccc(Br)o2)c1	CYP2C9 inh 65.2
O=c1c2cnn(-c3ccc(F)cc3)c2ncn1Cc1ccccn1	CYP2C19 inh 56
CC(C)Oc1ccc(CSC(=N)N)cc1	none
CCCc1cc(C(=O)Nc2cccc(C(C)=O)c2)no1	none
COC(=O)c1ccc(CSc2nnc(CNC(=O)COc3ccc(Cl)cc3)o2)o1	CYP2C9 inh 68
CN(Cc1ccccc1)S(=O)(=O)c1ccc2[nH]cc(C(=O)NCC3CCCO3)c(=O)c2c1 (stereo not drawn)	none (no result: CYP2C9 activ, CYP2C9 inh, CYP2C19 activ, CYP2C19 inh)
COc1ccc(C2CC(C(F)(F)F)n3nc(C(=O)NCc4cn(C)nc4C)c(Cl)c3N2)cc1 (stereo not drawn)	none
CC1CCCCC1NC(=O)C1CCN(S(=O)(=O)c2cccc3nsnc23)CC1 (stereo not drawn)	none
CC(Oc1ccc(Cl)cc1)c1ccnn1S(=O)(=O)c1ccc(Cl)cc1 (stereo not drawn)	CYP2C9 inh 82.0
Cc1cccc(-c2nc(CS(=O)CC(=O)N3CCCCC3)c(C)o2)c1 (stereo not drawn)	CYP2C9 inh 70, PLK1 kinase inh 66
CS(=O)(=O)N(CCc1ccccc1)CC(=O)Nc1ccc2c(c1)OCO2	none
Cc1ccc(C(=O)CSc2nc(C)cc(SCc3nnc(-c4ccccc4)o3)n2)cc1	none
COc1ccc(C2Nc3ccccc3C(=O)N2Cc2ccco2)cc1COc1ccc(NC(C)=O)cc1 (stereo not drawn)	CYP2C9 inh 100, CYP2C19 inh 85
CN(C)c1ccc2c(c1)OC(N)=C(C#N)C2c1cccc(F)c1 (stereo not drawn)	CYP2C9 inh 80, CYP2C19 inh 92 (no result: PLK1 PBD inh, PLK1 kinase inh)
O=C(CCSCc1ccccc1Cl)N1CCN(c2cccc(Cl)c2)CC1	CYP2C9 inh 63
Cn1c(C(=O)N2CCCC(C(=O)NCCCSC3CCCCC3)C2)cc2sccc21 (stereo not drawn)	CYP2C9 inh 82
COc1ccc(-c2nnc(-c3cccs3)o2)cc1OC	none
Cc1ccc(-c2nnc3ccc(SCC(=O)N4CCc5ccccc54)nn23)cc1	CYP2C9 inh 100
CC(=O)Nc1cccc(NC(=O)CSc2nnnn2C)c1	none
Cc1ccc(C2CC(C(F)F)n3ncc(C(=O)Nc4c(C)nn(Cc5c(F)cccc5Cl)c4C)c3N2)cc1 (stereo not drawn)	none (no result: CYP2C9 activ, CYP2C9 inh, CYP2C19 activ, CYP2C19 inh)
CCCC1CCC(C(=O)Nn2c(C)nc3ccccc3c2=O)CC1 (stereo not drawn)	none (no result: CYP2C9 activ, CYP2C9 inh, CYP2C19 activ, CYP2C19 inh)
CCOC(=O)c1ccccc1NC(=O)c1ccccc1SC	none
Cc1cccc(/C(N)=N/OC(=O)Cc2cccs2)c1	none
C=CCNC(=O)C1CC(=O)N(c2ccc(OCC(=O)NCc3ccccc3)cc2)C1 (stereo not drawn)	none
COc1ccccc1-n1c(=S)sc2c(=O)n(Cc3ccco3)c(SC)nc21	CYP2C9 inh 76, CYP2C19 inh 64 (no result: PLK1 PBD inh, PLK1 kinase inh)
CCCNC(=O)c1cccc(Cn2nc(C)c(Br)c2C)c1	CYP2C9 inh 63, CYP2C19 inh 85
CCCCn1c(SCC(=O)c2ccc3c(c2)OCCO3)nnc1-c1ccoc1C	CYP2C9 inh 90, CYP2C19 inh 96
N#CC1=C(N)Oc2cc(O)ccc2C1c1cccs1 (stereo not drawn)	CYP2C9 inh 74, CYP2C19 inh 76
Cc1ccc(NC(=O)NCCCc2ccccc2)cc1	CYP2C19 inh 59.2
COC(=O)Cn1cnc2ccccc2c1=O	none
O=C(Cc1ccc2c(c1)OCCO2)c1c(O)cc(O)cc1O	CYP2C9 inh 95.9, CYP2C19 inh 93.7
CSc1nnnn1-c1ccc(C(=O)OCC(=O)N2CCOCC2)cc1	none
CCOC(=O)C(NC(=O)Nc1ccccc1)(OCC)C(F)(F)F (stereo not drawn)	CYP2C19 inh 50
CCOC(=O)N1CCN(c2nc(-c3ccc(OC)cc3)no2)CC1	none
O=S(=O)(Nc1ccc2c(c1)OCO2)c1cccs1	CYP2C9 inh 66, CYP2C19 inh 91
Nn1c(SCc2csc(-c3ccccc3)n2)nnc1-c1cccs1	none
O=C1CCC(C(=O)OCc2c(Cl)cccc2Cl)N1 (stereo not drawn)	none
COCc1nnc(NC(=O)c2ccc(S(=O)(=O)N(C)C3CCCCC3)cc2)o1	CYP2C9 inh 76
CCc1nc(NCc2ccc3c(c2)OCO3)c2oc3ccccc3c2n1	CYP2C9 inh 92.5, CYP2C19 inh 52.5
O=C(CCCn1nnc(-c2cccnc2)n1)c1ccc(F)cc1	CYP2C9 inh 53, CYP2C19 inh 76 (no result: PLK1 PBD inh, PLK1 kinase inh)
COc1ccccc1S(=O)(=O)Nc1ccc(-c2nnc3n2CCCCC3)cc1	none
c1ccc(-c2nnc(SCCC3OCCCO3)o2)cc1	none
C=C(C)CN1C(=O)c2ccccc2C1=O	none
O=C(Nc1ccc(Oc2ccccc2)cc1)C1CCCN(c2ncccn2)C1 (stereo not drawn)	none
O=C(CCc1ccc(S(=O)(=O)N2CCOCC2)cc1)Nc1nccs1	none
CC(C)NC(=O)C1CCN(C(=O)C(C(=O)c2ccccc2)n2cc(Cl)ccc2=O)CC1 (stereo not drawn)	none
CCCN=Cc1sc2ccc(OCC)cc2c1O	CYP2C19 inh 69.0
CN(C)c1ccc(P(=O)(OCc2ccccc2)C(O)c2ccncc2)cc1 (stereo not drawn)	CYP2C9 inh 63, CYP2C19 inh 66
CC(C(=O)NCc1cccs1)n1cccc1 (stereo not drawn)	none
O=C(c1cn(-c2ccccc2)nc1-c1cccs1)N1CCN(c2ccccn2)CC1	CYP2C9 inh 100, CYP2C19 inh 96
CC(C)C(OC(=O)c1nsc(Cl)c1Cl)C(=O)NCc1ccc2c(c1)OCO2 (stereo not drawn)	CYP2C9 inh 65.4
CC12CCC(C(=O)NCc3ccccc3)(OC1=O)C2(C)C (stereo not drawn)	none
C=CCSC1=C(C#N)C(c2ccccc2OCC)CC(=O)N1 (stereo not drawn)	CYP2C9 inh 71, CYP2C19 inh 93
O=C(NC1CCCC1)C(c1cccnc1)N(C(=O)c1csnn1)C1CC1 (stereo not drawn)	none
COCCCNC(=O)C1CCCN(S(=O)(=O)c2ccc(C)cc2)C1 (stereo not drawn)	none (no result: CYP2C9 activ, CYP2C9 inh, CYP2C19 activ, CYP2C19 inh)
O=C(NC(NC1CCS(=O)(=O)C1)C(=O)c1ccccc1)c1ccc(Cl)cc1 (stereo not drawn)	none
Cn1nnnc1SCC(=O)Nc1ccccc1Cl	none
CN1CCN(S(=O)(=O)c2ccc(N)cc2)CC1	none (no result: CYP2C9 activ, CYP2C9 inh, CYP2C19 activ, CYP2C19 inh)
Cn1c(CNc2ccccn2)c(C#N)c2ccccc21	CYP2C19 inh 75.3
Cc1cccn2c(=O)c(C=O)c(N3CCCCCC3)nc12	none
O=C(NCc1ccccc1)NC1CC2CCC(C1)N2Cc1ccco1 (stereo not drawn)	none
CCN(CC(=O)Nc1cccc(Br)c1)Cc1nc2ccccc2c(=O)[nH]1	CYP2C9 inh 65, CYP2C19 inh 72
CCCCOC(=O)c1ccc(NC(=O)Nc2ccc(OC)c(OC)c2)cc1	none
Cc1ccc(S(=O)(=O)N2CCC(C(=O)N[C@H](C(=O)NC3CCS(=O)(=O)C3)C(C)C)CC2)cc1 (stereo partly drawn)	none
CCCS(=O)(=O)N1CCCC(C(=O)NCCN(CC)c2ccccc2)C1 (stereo not drawn)	none
COc1ccc(/C(=N\O)c2ncc(C(F)(F)F)cc2Cl)cc1	CYP2C19 inh 79.1
